Structures can show the parent of a compound that is named as a salt.
Tested on: Danio rerio larvae (5 dpf)
Assay: combined optomotor response (time in upper well half, down vs up moving lines, periods 7-14) minus DMSO control (percentage points); higher = stronger optomotor response than DMSO larvae
Details: 10 µM; exposure time: 3 h pre-incubation + 3 h imaging
Method: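 Wild-type 5 dpf zebrafish larvae (n=48 per drug, 96-well plates, 28.5 °C) were exposed to Tocris FDA-approved library compounds at 10 µM (0.1% DMSO) for 3 h before and 3 h during imaging. Images were taken every 6 s during visual and acoustic stimuli, and larvae were tracked with Z-LaP Tracker. Each measure is the treated-group mean minus the DMSO control mean (n=844), in percentage points. This mapping covers compounds with 5-character plate codes.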

SMILES	combined optomotor response
COc1ccc(C(CN(C)C)C2(O)CCCCC2)cc1 (stereo unspecified) [Venlafaxine hydrochloride]	-1.24
